High-throughput results from PubChem.
GLP1R ag: GLP-1 receptor (human) agonism. Potency, µM (highest dose often 45.6 µM), for inactives: at the highest dose activation, actives largely listed as activators. hit rate 0.007% among 380,000. P43220. AID 624172. HEK293 GLP-1R CRE-luciferase, luminescence, 4-6 h; cells express a hypersensitive GLP-1R form; note: % of control where 0% means no effect
Target sequence (P43220 whole entry, looked up): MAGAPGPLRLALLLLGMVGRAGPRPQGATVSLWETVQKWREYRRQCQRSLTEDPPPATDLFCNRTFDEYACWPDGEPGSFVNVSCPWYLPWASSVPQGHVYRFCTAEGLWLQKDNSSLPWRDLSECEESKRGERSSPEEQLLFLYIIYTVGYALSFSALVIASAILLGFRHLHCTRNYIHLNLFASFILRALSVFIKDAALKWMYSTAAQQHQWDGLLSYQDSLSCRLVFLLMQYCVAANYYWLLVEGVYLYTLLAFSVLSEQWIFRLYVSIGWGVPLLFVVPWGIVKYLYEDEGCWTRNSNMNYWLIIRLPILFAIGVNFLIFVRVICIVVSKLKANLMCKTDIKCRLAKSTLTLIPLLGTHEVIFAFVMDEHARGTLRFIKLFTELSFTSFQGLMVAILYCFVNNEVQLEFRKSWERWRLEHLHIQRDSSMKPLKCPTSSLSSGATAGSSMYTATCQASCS
ClpP mod: qHTS Assay for Activators of ClpP | purified B. subtilis ClpP, FRET peptide cleavage, 20 min | Potency, µM (doses to about 57.5 µM), for inactives: at the highest dose activity change, negative = active | AID 651965, 2013 | hit rate 1.9% among 340,000 | ATP-dependent Clp protease proteolytic subunit (Bacillus subtilis (strain 168)), P80244; active = well fitted falling curve with a large enough effect; inconclusive = small, poorly fitted or top-dose-only effect; inactive = no such curve, though single readings can be large or run the other way; note: the source files actives as falling curves though it sought activators and does not explain the sign; nearly all actives have a fitted effect of over 65% in size
Target sequence (P80244 whole entry, looked up): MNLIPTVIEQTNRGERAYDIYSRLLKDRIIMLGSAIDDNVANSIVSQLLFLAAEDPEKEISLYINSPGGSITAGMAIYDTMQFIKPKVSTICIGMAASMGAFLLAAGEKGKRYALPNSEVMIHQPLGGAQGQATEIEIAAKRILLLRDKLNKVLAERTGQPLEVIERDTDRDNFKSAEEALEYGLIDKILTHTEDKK
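Purified B. subtilis ClpP, 10 microg/mL final in Tris/HCl pH8 with KCl, BSA, glycerol and Tween-20, cleaved an Abz/nitrotyrosine-quenched decapeptide. Fluorescence (ex 320, em 430) was read at 0 and 20 min at room temperature. Delta was normalized to 5.8 microM ADEP and DMSO/no-enzyme controls.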
GLP1R inv ag: GLP-1 receptor (human) inverse agonism | P43220 | HEK293 GLP-1R CRE-luciferase, luminescence, 24 h; GLP-1R form is constitutively active | Potency, µM (titrated, usually from 38.3 µM), inactives show at the highest dose activity change, negative = inhibition, hits mostly inhibitors | hit rate 1.6% among 410,000; note: % is set by controls: 0 for no effect and ±100 for the full control effect; nearly all actives have a fitted effect of over 55% in size
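Inverse agonists were sought by their lowering of basal cAMP reporter luciferase output in HEK293 cells stably carrying constitutively active human GLP-1R, after 24 h compound treatment.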
HEK293 tox: cytotoxic in the GLP-1 receptor inverse agonist counter-screen; HEK293 cAMP-luciferase reporter cells, luminescence, 24 h; hit rate 0.13% among 410,000; Potency, µM (titrated, usually from 38.3 µM), for the others: top-dose activity change, negative = inhibition, usual class: inhibitors;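 note: loss of luciferase light is scored as toxicity; % is set by controls: 0 for no effect and ±100 for the full control effect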
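Step one: seed cells (200 cells/uL, DMEM with 10% Nu serum, 1% pen-strep). Step two: 12-hour incubation at 37 deg C. Step three: pin 23 nL compound, incubate 24 hr. Step four: add luciferase reagent, read luminescence 12 min later.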
* marks the source's active call; other numbers are inactive results; ? = inconclusive; . = no result given; ! = not confirmed by another sample; [ ] = remark or other dose. In the library only some 3.2% were active in any assay of this set; here they are far more common. Unless noted, calls come from the whole dose curve; as a rule, active = well fitted curve in the direction sought with a large enough effect; inconclusive = small, poorly fitted or top-dose-only effect, or another doubt; inactive = no such curve, though single readings can be large; an effect the other way counts as inactive or inconclusive. Potency is the fitted concentration of half-maximal effect.

SMILES	GLP1R ag	ClpP mod	GLP1R inv ag	HEK293 tox
CCOc1ccccc1CNC(=O)CCCn1c(=O)c2cccn2c2cccnc21	.	?	5.5%	10.3%
COc1ccc(-c2cc(C(F)(F)F)nc(NCCc3ccccc3)n2)cc1	0.1%	4.1%	3.16µM*	24.8%
O=C(COC(=O)Cc1c(Cl)cccc1Cl)NCC1CCCO1 (centres undefined)	-9.0%	25.1µM*	4.6%	25.2%
Cc1ccc(NC(=O)c2cc3c([nH]c2=O)CC(C)(C)CC3=O)c(C)c1	.	-0.5%	13.4%	-1.0%
Cc1ccc(-n2ncc(C(=O)NCCc3ccccc3)c2C2CCN(C(=O)OC(C)(C)C)CC2)c(C)c1	.	2.0%	?	-3.6%
COc1cccc(C(=O)NCC2(c3ccccc3)CCCC2)c1OC	14.7%	-2.4%	7.08µM*	2.6%
CCn1c(CNc2nc(-c3ccccc3)cs2)nnc1SCC(=O)NCc1ccccc1	1.4%	0.3%	11.2µM*	-22.5%
CCOc1ccccc1NC(=O)NNC(=O)c1ccc2ccccc2c1	8.1%	31.6µM*	?	3.0%
CCOC(=O)C1(Cc2ccccc2)CCN(Cc2cccn2-c2nccs2)CC1	3.4%	4.47µM*	0.0%	?
CCOc1ccccc1NC(=O)CCCc1nc(-c2ccccc2Cl)no1	.	-1.2%	?	14.3%
Cc1ccc(C2c3[nH]c4ccccc4c3CCN2C(=O)CSc2ccccc2)cc1 (centres undefined)	.	-4.2%	?	-1.9%
O=C(Cc1ccc(Cl)cc1)Oc1cccc2cccnc12	21.7%	6.1%	-1.2%	2.51µM*
CCN(C(=O)COc1ccc2ccc(=O)oc2c1)C1CCCCC1	?	25.1µM*	6.8%	5.1%
O=C(Nc1ccc(Br)cc1)c1ccc(F)c(S(=O)(=O)NC2CCCCCC2)c1	.	-10.0%	3.16µM*	?
O=C(NC1CCCC1)C(c1ccco1)N(C(=O)c1ccco1)c1ccccc1 (centres undefined)	8.7%	.	2.1%	7.8%
COc1cccc(CCn2c(N)cc(=O)[nH]c2=S)c1OC	.	1.5%	.	.
COc1cccc(/C=N/Nc2nc(Nc3ccc([N+](=O)[O-])cc3)nc(N3CCCC3)n2)c1O	-2.4%	.	2.82µM*	?
Cc1ccc(/C=C2\CCC3=C2OC(N)=C(C#N)C3c2ccc(C)cc2)cc1 (centres undefined)	-6.9%	0.8%	?	142.3%
CN(C)c1ccc(CN(Cc2ccco2)C(=O)c2ccc(C(C)(C)C)cc2)cc1	.	-14.2%	11.2µM*	-0.1%
CCCOc1ccc(NC(=O)CC2C(=O)N(c3ccc(C)cc3)C(=O)N2C(C)C)cc1 (centres undefined)	.	1.2%	-5.5%	2.8%
COc1c(Cl)cc(C(=O)Nc2cccc(-c3nc4ccccc4[nH]3)c2)cc1Cl	.	?	7.94µM*	?
CC1CCCN(c2ccc3nc4ccccc4c(=O)n3n2)C1 (centres undefined)	-3.2%	.	5.01µM*	2.9%
Cc1ccc(NC(=O)C(C)OC(=O)CCNS(=O)(=O)c2ccc(C)cc2)cc1 (centres undefined)	6.0%	31.6µM*	-15.5%	12.9%[1.53 µM]
Cc1ccc(-n2ncc(C(=O)N3CCN(c4cc(Cl)ccc4C)CC3)c2C2CCN(C(=O)OC(C)(C)C)CC2)cc1	.	0.7%	8.2%	0.4%
Cc1ccc(NC(=S)N(CCCN2CCCC2)Cc2cccn2Cc2ccc(Cl)cc2)cc1C	11.2%	.	?	-26.7%
SMILES	GLP1R ag	ClpP mod	GLP1R inv ag	HEK293 tox
c1ccc(-c2cc3c(-n4cccc4)ncnc3o2)cc1	-0.8%	28.2µM*	7.9%	2.6%
COc1ccc2oc(C(=O)OCC(=O)N3CC(C)OC(C)C3)c(C)c2c1 (centres undefined)	-2.5%	3.6%	10.2%	-5.8%
CC(=O)Nc1c(C(=O)Nc2cccc(C)c2)nnn1-c1ccc(C)cc1	-9.6%	-1.7%	?	-11.7%
Cc1ccc2nc3c(cc(C#N)c(=O)n3-c3nnc(SCc4ccc(F)cc4)s3)c(=O)n2c1	.	4.0%	-6.3%	25.0%
COc1ccc(-c2nc(C#N)c(NCc3cccnc3)o2)cc1OC	?	28.2µM*	0.0%	-14.7%
CCOc1ccc(C(=O)C(CCC(CN(C)C)C(=O)c2ccc(OCC)cc2)CN(C)C)cc1 (centres undefined)	-6.1%	0.1%	1.58µM*	-22.0%
COc1ccc(N=c2oc3cc(O)ccc3cc2C(=O)NCC2CCCO2)c(OC)c1 (centres undefined)	7.6%	25.1µM*	92.1%	364.4%
O=C(Cn1ccc(C(F)(F)F)n1)NNC(=O)c1cccnc1	3.7%	0.9%	-9.5%	-12.7%
Cc1ccnc2ncccc12	.	1.3%	.	.
CCc1ccccc1NC(=O)c1cc(S(=O)(=O)N(CC)c2ccccc2)ccc1F	.	-1.7%	11.2µM*	0.0%
CCOC(=O)C1CCN(c2nc(N)c3c(N)nc(SCC(=O)O)cc3c2C#N)CC1	8.8%	3.7%	6.7%	55.6%
COc1ccc(OC)c(CCNC(=O)c2cc3cccc4c3n2CC(C)S4)c1 (centres undefined)	.	31.6µM*	?	0.3%
C=Cc1ccc(Cn2c(C(=O)O)c(CNCc3ccccc3)c3ccc(OC)cc32)cc1	.	-20.2%	?	?
Cc1cccc(Cn2cc(C(=O)Nc3cc(F)ccc3F)ccc2=O)c1	-3.3%	-0.1%	-23.0%	-3.1%
COc1ccc(OCC(O)CNCCOc2ccccc2OC)c(C(C)(C)C)c1 (centres undefined)	-1.4%	1.2%	12.6µM*	1.0%
CCCC(C)NC(=O)CN1C(=O)c2cccc3cccc1c23 (centres undefined)	-9.8%	22.4µM*	-17.2%	72.3%
Cc1noc(C)c1C(=O)NCCc1ccccc1	2.7%	-0.8%	2.9%	-9.1%
Cc1cc(C)cc(CN2CCC(Oc3ccc(C(=O)N4CCCC4)cc3)CC2)c1	1.0%	0.2%	10µM*	-30.0%
CC(C)(C)CC(=O)OCC(=O)[C@@]12OC(C)(C)O[C@@H]1C[C@H]1[C@@H]3CCC4=CC(=O)C=C[C@]4(C)[C@@]3(F)[C@@H](O)C[C@]12C	-2.7%	.	.	.
COc1ccc(C(=O)Nc2scc(-c3ccc(Cl)cc3Cl)c2C(N)=O)cc1	0.3%	28.2µM*	10.1%	-0.5%
